In the library only some 1.6% were active in any assay of this set; here they are far more common.
GC-A act = GC-A (human) enzyme activation; 0.14% of 370,000 active; HEK293 GC-A cells, cGMP TR-FRET, EC30 ANP; 0% at EC30 ANP, 100% saturating ANP; AID 1671463; activation, % at 10 µM; in the data active = activation above about 40%
Efflux pump inh = inhibitors of Candida antifungal efflux pumps expressed in yeast; S. cerevisiae Candida pump triplex, Nile Red efflux; inhibition, % at 10 µM; 0.44% of 330,000 active;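 active = plate passing quality check with inhibition over a set limit, or well fluorescence over plate mean plus 4 SD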;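 note: Nile Red retained in pooled yeast measured as flow cytometry median fluorescence; 0% = buffer negative control and 100% = Enniatin B positive control; higher means more Nile Red kept so more efflux inhibition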
V-ATPase pH = regulators of yeast V-ATPase proton transport | S. cerevisiae, pHLuorin cytosolic pH fluorescence | response, % at 10 µM | 0.37% of 350,000 active; in the data active = response mostly above about 7.3%, no sharp cut-off; inactive = mostly below about 5.4%; note: actives read high
Rce1 inh = inhibitors of yeast Ras-converting enzyme | calls only | 0.27% of 290,000 active | yeast membranes, quenched prenylated peptide cleavage fluorescence | Q03530 | AID 2563;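 active = fall in fluorescence gain of 50% or more versus controls, with final raw signal at or below 3038400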;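 note: plate controls were neutral control wells for no effect and wells lacking membranes for full effect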
NPR2 activator = GC-B (human) receptor activation; 0.11% of 370,000 active; AID 1920062; HEK293-GC-B cells, CNP EC30, cGMP TR-FRET; 0% at EC30 CNP, 100% saturating CNP; activation, % at 10 µM; P20594;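 active = activation at 10 µM reaching about 35% in either raw or pattern-adjusted values, limit read from the data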
Target sequence (P20594 whole entry, looked up): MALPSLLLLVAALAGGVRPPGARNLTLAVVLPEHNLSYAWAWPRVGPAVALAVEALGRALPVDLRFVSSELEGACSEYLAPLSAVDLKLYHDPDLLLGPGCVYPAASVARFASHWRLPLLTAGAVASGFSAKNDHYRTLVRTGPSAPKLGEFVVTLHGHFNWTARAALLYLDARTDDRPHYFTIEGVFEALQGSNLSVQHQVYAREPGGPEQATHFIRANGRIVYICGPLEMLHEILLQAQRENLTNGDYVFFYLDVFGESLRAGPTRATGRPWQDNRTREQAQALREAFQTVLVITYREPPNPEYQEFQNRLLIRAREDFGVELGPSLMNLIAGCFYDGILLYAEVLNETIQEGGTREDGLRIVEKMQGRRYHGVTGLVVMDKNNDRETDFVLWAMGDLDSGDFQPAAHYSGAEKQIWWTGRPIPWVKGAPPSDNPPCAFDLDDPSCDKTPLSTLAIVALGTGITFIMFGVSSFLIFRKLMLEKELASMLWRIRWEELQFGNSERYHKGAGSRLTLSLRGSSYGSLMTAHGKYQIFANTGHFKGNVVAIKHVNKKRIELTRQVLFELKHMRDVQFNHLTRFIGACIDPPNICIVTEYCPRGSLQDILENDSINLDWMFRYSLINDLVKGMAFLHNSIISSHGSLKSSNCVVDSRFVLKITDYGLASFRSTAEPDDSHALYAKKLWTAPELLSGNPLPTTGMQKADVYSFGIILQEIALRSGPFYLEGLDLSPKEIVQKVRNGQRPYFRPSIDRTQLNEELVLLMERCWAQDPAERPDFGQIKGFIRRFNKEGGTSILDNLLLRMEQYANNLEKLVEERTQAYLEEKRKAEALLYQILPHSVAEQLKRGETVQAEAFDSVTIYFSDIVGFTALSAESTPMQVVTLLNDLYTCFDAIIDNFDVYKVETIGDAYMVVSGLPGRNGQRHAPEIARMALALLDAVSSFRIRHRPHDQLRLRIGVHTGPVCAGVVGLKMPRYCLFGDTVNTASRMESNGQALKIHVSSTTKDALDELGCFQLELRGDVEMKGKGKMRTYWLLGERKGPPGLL
NSD2 HMT inh = inhibitors of human histone methyltransferase NSD2. NSD2 peptide methylation, AlphaScreen, 120 min. inhibition, % at 12.5 µM. 0.54% of 310,000 active; in the data active = inhibition above about 50%
AlphaScreen art = counter-screen for NSD2 inhibitors: AlphaScreen artifacts. AC35, µM (top dose mostly 10 µM), for the others: top-dose activity change, negative = signal loss. 9.4% of 1,500 active. AlphaScreen artifact counterscreen, preloaded methylated H4 peptide. shares compounds with NSD2 HMT inh. AID 1053174; call rule not given here
* hit, by the source's call; i = inactive; . = no result shown.

SMILES | GC-A act | Efflux pump inh | V-ATPase pH | Rce1 inh | NPR2 activator | NSD2 HMT inh | AlphaScreen art
Fc1ccc(C2CCNCC2COc2ccc3c(c2)OCO3)cc1 (stereo not given) | -44 | 0 | 3 | i | -15 | 64* | -20%
COC(=O)c1ccc(/C=N/N2CCN(Cc3ccccc3)CC2)cc1 | 0 | 0 | -4 | i | -3 | 52* | -6%
Cc1cc(=O)n2[nH]c(-c3ccco3)nc2n1 | 3 | 0 | 1 | i | 0 | 68* | -6%
CN1CCN(C2=C(Cl)C(=O)c3ccccc3C2=O)CC1 | 3 | . | 3 | . | -5 | 106* | -3%
Cc1ccc(S(=O)(=O)N2CCOCC2)cc1NC(=O)CSc1ccccn1 | -1 | 0 | 1 | i | 4 | 52* | -2%
Cc1ccc(O)c(CNc2cccc3cccnc23)c1 | -6 | 0 | -2 | i | -3 | 118* | -5%
COc1ccccc1COC(=O)c1cccc(S(=O)(=O)N(C)Cc2ccccc2)c1 | 3 | . | . | . | 2 | -8 | .
Cc1ccc(NC(=O)C[n+]2ccn(C3=C([O-])c4ccccc4C3=O)c2)cc1 | 2 | 0 | -1 | i | -1 | 89* | -4%
O=C(NCCN1CCCCC1)/C(=C/c1ccco1)NC(=O)c1ccccc1 | 1 | 0 | 3 | i | 3 | 79* | -2%
CCN(CC)CCCN(Cc1cc2cc(OC)c(OC)cc2[nH]c1=O)C(=O)Nc1ccccc1 | 1 | 0 | -3 | i | 4 | 51* | 0%
CN1CCN(c2ccccc2NC(=O)c2cc(Br)ccc2Cl)CC1 | 0 | 0 | -1 | i | 2 | 6 | .
CCOC(=O)C1CCN(c2nc(N)c3c(N)nc(SCC(=O)O)cc3c2C#N)CC1 | 3 | . | -2 | i | 2 | 101* | -6%
COc1ccc(CCNC(=O)C2CCN(C(=O)c3ccccc3C)CC2)cc1 | 3 | 0 | 2 | i | -3 | 51* | -2%
O=C(CN1CCN(c2nc(-c3ccccc3)cs2)CC1)Nc1ccc(Cl)cc1 | 1 | . | . | . | -1 | -4 | .
Cc1c(C(=O)N2CCN(c3ccc(F)cc3)CC2)sc2ncnc(N3CCN(c4ccccn4)CC3)c12 | -8 | 0 | 1 | i | 0 | 59* | -6%
COc1ccc(C(C(=O)NC(C)(C)C)n2c(COc3ccc(C)cc3)nc3ccccc32)cc1 (stereo not given) | -20 | . | . | . | -19 | . | .
Cc1ccc2cccc(NC3OC(=O)c4ccccc43)c2n1 (stereo not given) | 2 | 0 | 0 | i | 1 | 87* | -5%
O=C(/C=C/c1cccs1)N1CCC2(CC1)Oc1ccc(Cl)cc1C(=O)C21CC(c2ccc(Cl)cc2)=NO1 (stereo not given) | -3 | 0 | -6 | i | -3 | . | .
Cc1ccc(Oc2ccc(Cl)cc2N)cc1 | -1 | 0 | 0 | . | -4 | -1 | .
O=C(CSc1nc2sc3c(c2c(=O)n1-c1ccc(Cl)cc1)CCC3)Nc1ccc(C(=O)O)cc1 | 1 | . | . | . | 0 | 3 | .
CCCOc1ccc(C(=O)NC(=S)N2CCN(c3ncc4c(=O)c(C(=O)O)cn(CC)c4n3)CC2)cc1 | 1 | . | . | . | 2 | 1 | .
O=C(Nc1ccc(F)cc1F)C1CCCN1S(=O)(=O)c1cccnc1 (stereo not given) | 2 | . | . | . | -2 | -3 | .
CCOc1ccc(-n2c(SC/C=C/c3ccccc3)nnc2-c2ccco2)cc1 | 3 | . | . | . | 0 | 0 | .
N#C/C(=C\c1ccc(N2CCOCC2)o1)C(=O)NCC1CCCO1 (stereo not given) | -12 | 0 | -1 | i | -11 | 4 | .
CCOc1ccccc1NC(=O)NNC(=O)CCn1nc(C)c([N+](=O)[O-])c1C | 0 | . | . | . | 6 | 0 | .
SMILES | GC-A act | Efflux pump inh | V-ATPase pH | Rce1 inh | NPR2 activator | NSD2 HMT inh | AlphaScreen art
COc1cccc(/C=C2\N=C(SC)SC2=O)c1OC | 5 | 0 | 8 | i | -3 | 99* | 1%
CCCCCCCCNS(=O)(=O)CC1NCc2cc(F)ccc21 (stereo not given) | 3 | . | . | . | 6 | . | .
CNC(=O)C[C@@H]1CC[C@@H]2[C@H](COc3ccc(NC(=O)c4cccc(F)c4)cc3C(=O)N2C)O1 | 2 | . | . | . | 1 | . | .
Cc1ccccc1COc1ccc(/C=N/NC(=O)c2nnn(-c3nonc3N)c2CN2CCC(C)CC2)cc1 | -2 | 0 | 5 | i | 2 | -1 | .
COC(=O)c1cccc(N2C(=O)C[C@](Sc3ccc(OC)cc3)(C(=O)N3CCOCC3)[C@H]2c2ccc(OC)cc2)c1 | -21 | . | . | . | -16 | . | .
COC(=O)c1cc(S(=O)(=O)Nc2cccc(OC)c2)cn1C | -2 | 0 | 0 | i | -1 | . | .
O=C1CCN2C=Nc3cccc4ccc1c2c34 | 0 | 0 | 1 | i | -3 | 115* | 3%
Cc1cccc(-c2cccc3c4c([nH]c23)[C@@H]2C[C@H](N(C)C(=O)c3cccc(Cl)c3)[C@H]([C@H](C)O)CN2CC4)c1 | -5 | . | . | . | -1 | . | .
COC(=O)[C@]12C[C@H](CC(=O)N3CCN(C(=O)c4ccco4)CC3)C(=O)N(Cc3cccc4ccccc34)C1=C[C@H](COCc1ccccc1)O[C@@H]2C | 0 | . | . | . | 5 | . | .
COc1cc(/C=N/N=C2/C(=O)Nc3ccccc32)cc(OC)c1O | -8 | 0 | 0 | i | -8 | 67* | -14%
COc1ccc(Cn2cc(COC(=O)NCC(C)C)nn2)cc1 | -1 | . | . | . | 5 | -1 | .
COc1cc(C(=O)c2nccc3cc(OC)c(OC)cc23)c([N+](=O)[O-])cc1OC | 14 | 0 | -2 | i | -3 | 54* | -9%
S=C(Nc1ccc2nsnc2c1)N1CCCC1 | 5 | 0 | -3 | . | -3 | 141* | 6%
Cn1c(NNC(=O)c2c(F)cccc2F)cc(=O)n(C)c1=O | 1 | 0 | -2 | i | 1 | 62* | -4%
CCOC(=O)c1cc(S(=O)(=O)Nc2ccc(OC)cc2OC)cn1C | 2 | 0 | 3 | i | -1 | 56* | -4%
O=C(O[C@H]1CC[C@@]23CCCN2C(=O)CCC[C@H]3C1)N1CCOCC1 | -6 | . | . | . | -7 | . | .
CN1/C(=N\O)c2cccc3cccc1c23 | 2 | 0 | -4 | i | -2 | 55* | 8%
CN1CCC/C1=C/C=C1\SC(=S)NC1=O | -14 | 0 | -2 | . | -4 | 53* | 2%
O=C(O)COc1ccccc1/C=N/Nc1ccc(S(=O)(=O)Nc2ccc(Cl)cc2)cc1[N+](=O)[O-] | 1 | 0 | 4 | i | -6 | 50* | -13%
Cc1ccc(-c2cc(C(=O)NN=Cc3cccc(Oc4ccccc4)c3)[nH]n2)cc1C | -3 | . | . | . | 2 | 0 | .
CN(C(=O)CSc1nc(-c2ccc(C(C)(C)C)cc2)c(C#N)c(=O)[nH]1)C1CCCCC1 | -4 | 0 | 4 | i | -2 | 60* | -3%
COC(=O)[C@H](CC1(c2cn(S(=O)(=O)CC[Si](C)(C)C)c3ccccc23)C(=O)Nc2ccccc21)NC(=O)OC(C)(C)C (stereo not given in full) | -6 | . | . | . | -6 | . | .
O=C1C(=O)N(CCO)C(c2ccccc2)/C1=C(\O)c1ccccc1 (stereo not given) | 0 | 0 | -2 | i | -8 | . | .
O=c1[nH]c(NCCO)c(N=Cc2ccccc2)c(=O)[nH]1 | -2 | 0 | 1 | i | 7 | 104* | 3%

Screening results (PubChem)
